Measurements from PubChem BioAssay (NCATS).
Where “and” joins values, the source holds several entries; their conditions need not be identical. Equal values may be shown once. Records with an inconclusive call do not appear. Calls of active or inactive are those of the source. Calls follow the shape of the dose curve; as a rule, active = well fitted inhibition curve with a large enough effect; inconclusive = small, poorly fitted or top-dose-only effect; inactive = flat fitted curve, though single readings scatter.

Tests used:
CRL-7250 = normal cell line; test: Cytotoxic Profiling of Annotated Libraries Using Quantitative High-Throughput Screening (AID 1296008); settings: Five cell lines viability, CellTiter-Glo ATP luminescence, 48-72 h; max response: stronger effect = lower value; also: potency is read from the fitted curve at half-maximal effect; as to max response: % is scaled to controls: 0 for no effect and ±100 for the full control effect
Method in brief: (§1)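 Cytotoxicity was measured as CellTiter-Glo ATP luminescence, read after 10 min at room temperature. Compound treatment of the cells lasted 48 or 72 hr at 37 degrees Celsius in a qHTS format.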

HEK293 = test: as above; settings: Five cell lines viability, CellTiter-Glo ATP luminescence, 48-72 h; max response: stronger effect = lower value
Method in brief: as §1

HaCat [1] = test: as above; settings: Five cell lines viability, CellTiter-Glo ATP luminescence, 48-72 h; max response: stronger effect = lower value
Method in brief: as §1

NIH3T3 = test: as above; settings: Five cell lines viability, CellTiter-Glo ATP luminescence, 48-72 h; max response: stronger effect = lower value
Method in brief: as §1

HACAT [2] = test: qHTS assay to identify novel small-molecules to repurpose for Merkel cell carcinoma treatment (AID 1296009); settings: MCC and control cell lines, CellTiter-Glo viability, 72 h; at 44.8 µM (top of the series) unless noted
Method in brief: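 72 hr, 37 degree celsius; NPC 8-pt / MIPE 11-pt dose response; compound pinned in DMSO; CellTiter-Glo, 10 min RT, luminescence; normalized to no-cell and DMSO controls.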

TAB109 = test: qHTS profiling for inhibitors of Plasmodium falciparum proliferation (AID 504749); also: potency is read from the fitted curve at half-maximal effect; settings: P. falciparum in erythrocytes, SYBR Green DNA, 72 h; series mostly up to 28.7 µM
Method in brief: (§2)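 Infected RBCs, 0.3% parasitemia/2.5% Hct final; cpd 72 h, 37 C, 5% CO2; lysis buffer with saponin/triton/SYBR Green I, o/n RT dark; FI 485/535; norm. to artemisinin (0.29 uM) and DMSO.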

TAB165 = test: as above; settings: P. falciparum in erythrocytes, SYBR Green DNA, 72 h; series mostly up to 28.7 µM
Method in brief: as §2

W2 = test: as above; settings: P. falciparum in erythrocytes, SYBR Green DNA, 72 h; series mostly up to 28.7 µM
Method in brief: as §2

KB-3-1 = test: Cytotoxic Profiling of Annotated Libraries Using Quantitative High-Throughput Screening (AID 1296008); settings: Five cell lines viability, CellTiter-Glo ATP luminescence, 48-72 h; max response: stronger effect = lower value; also: potency is read from the fitted curve at half-maximal effect; as to max response: % is scaled to controls: 0 for no effect and ±100 for the full control effect
Method in brief: as §1

TAB113 = test: qHTS profiling for inhibitors of Plasmodium falciparum proliferation (AID 504749); also: potency is read from the fitted curve at half-maximal effect; settings: P. falciparum in erythrocytes, SYBR Green DNA, 72 h; series mostly up to 28.7 µM
Method in brief: as §2
Also: nearly all actives have a fitted effect of over 60% in size.

OC[C@H]1O[C@@H](O[C@@H]2[C@@H](CO)O[C@](O)(CO)[C@H]2O)[C@H](O)[C@@H](O)[C@H]1O
inactive: max response (CRL-7250) -1.41% | outcome (HEK293) | outcome (HaCat [1]) | max response (NIH3T3) 4.19% | outcome (HACAT [2])

CCN(CC)CCOC(=O)C1(C2CCCCC2)CCCCC1
inactive: outcome (CRL-7250) | max response (HEK293) -0.793% | outcome (HaCat [1]) | max response (NIH3T3) 1.01% | outcome (HACAT [2])

O=c1[nH]c(=O)c2[nH]c(=O)[nH]c2[nH]1
inactive: Potency (TAB109) | Potency (TAB165) | Potency (W2) | max response (CRL-7250) -3.74% | max response (HEK293) -1.57% | max response (HaCat [1]) 1.96% | max response (KB-3-1) 23.1% and -16.9% | outcome (NIH3T3)

COc1cc2[nH]c(=O)[nH]c(=O)c2cc1OC
inactive: Potency (TAB109) | Potency (TAB113) | Potency (TAB165) | Potency (W2) | outcome (CRL-7250) | outcome (HEK293) | outcome (HaCat [1]) | max response (NIH3T3) 2.37% | outcome (HACAT [2])

CN(C)CCN(Cc1ccccc1)c1ccccn1
inactive: Potency (TAB113) | Potency (TAB165) | outcome (CRL-7250) | outcome (HEK293) | outcome (HaCat [1]) | max response (NIH3T3) 0.397% | outcome (HACAT [2])

O=C1NC(=O)[C@@]2(CCOc3ccc(F)cc32)N1
inactive: Potency (TAB109) | Potency (TAB113) | Potency (TAB165) | Potency (W2)

CC(C)c1c(C(=O)Nc2ccccc2)c(-c2ccccc2)c(-c2ccc(F)cc2)n1CC[C@@H](O)C[C@@H](O)CC(=O)O
active: Potency (CRL-7250) 6.68 µM and 2.73 µM
inactive: max response (NIH3T3) -9.75% and 4.05%

CC1=C(CC(=O)O)c2cc(F)ccc2/C1=C\c1ccc(S(C)=O)cc1 (centres undefined)
inactive: Potency (TAB109) | Potency (TAB113) | Potency (TAB165) | outcome (HaCat [1])

OCc1cc(C(O)CNCCCCCCOCCCCc2ccccc2)ccc1O (centres undefined)
inactive: Potency (TAB113) | max response (CRL-7250) -15.6% | max response (HaCat [1]) 2.23% | max response (KB-3-1) -19.3% | max response (NIH3T3) -10.4%

COC(=O)C1=C(C)NC(C)=C(C(=O)OC)C1c1ccccc1[N+](=O)[O-]
inactive: Potency (TAB109) | Potency (TAB113) | Potency (TAB165) | Potency (W2) | max response (CRL-7250) -7.51% | max response (HEK293) -14.4% | max response (HaCat [1]) -2.57%

C=Cc1c(C)c2cc3[nH]c(cc4nc(cc5nc(cc1[nH]2)C(C)=C5CCC(=O)O)C(CCC(=O)O)=C4C)c(C)c3C=C
inactive: Potency (TAB109) | Potency (TAB113) | Potency (TAB165) | Potency (W2) | max response (HEK293) -10.7% | outcome (HaCat [1]) | max response (KB-3-1) -3.43% | max response (NIH3T3) -14.7% | outcome (HACAT [2])

CCN(CC)CCCC(C)Nc1c2ccc(Cl)cc2nc2ccc(OC)cc12 (centres undefined)
inactive: max response (KB-3-1) -7.27%
active: Potency (CRL-7250) 16.8 µM | Potency (HEK293) 7.5 µM and 3.17 µM

CC1=C(/C=C/C(C)=C/C=C/C(C)=C/C(=O)O)C(C)(C)CCC1
inactive: Potency (TAB109) | Potency (TAB113) | Potency (TAB165) | Potency (W2) | max response (HaCat [1]) -3.44% | max response (NIH3T3) -0.598%

CNCC(O)c1ccc(O)c(O)c1 (centres undefined)
inactive: max response (HaCat [1]) -0.0091% | max response (NIH3T3) -1.98%

COc1ccc2cc1Oc1ccc(cc1)C[C@H]1c3c(cc4c(c3Oc3cc5c(cc3OC)CCN(C)[C@@H]5C2)OCO4)CCN1C
active: Potency (HEK293) 10.6 µM and 7.31 µM
inactive: outcome (HaCat [1]) | max response (KB-3-1) 0.814% | outcome (HACAT [2])

NC(=O)N/N=C/c1ccc([N+](=O)[O-])o1
inactive: max response (CRL-7250) -6.15% | max response (HaCat [1]) -0.194% | outcome (HaCat [1]) | max response (KB-3-1) -7.34% and -25.8% | max response (NIH3T3) 3.44% | outcome (HACAT [2])
active: Potency (TAB109) 12.6 µM | Potency (W2) 9.53 µM

CNCCCC1c2ccccc2C=Cc2ccccc21
active: Potency (W2) 0.51 µM
inactive: Potency (TAB109) | Potency (TAB113) | max response (HaCat [1]) -1.18% | max response (KB-3-1) 6.95%

CSc1ccc2c(c1)N(CCC1CCCCN1C)c1ccccc1S2 (centres undefined)
active: Potency (TAB109) 8.91 µM | Potency (TAB113) 10 µM | Potency (TAB165) 12.6 µM | Potency (W2) 6.75 µM
inactive: max response (KB-3-1) -7.5%

COCCOC(=O)C1=C(C)NC(C)=C(C(=O)OC/C=C/c2ccccc2)C1c1cccc([N+](=O)[O-])c1 (centres undefined)
inactive: max response (KB-3-1) 22.9%
active: Potency (TAB165) 12.6 µM | Potency (W2) 9.53 µM

CC(CN(C)C)CN1c2ccccc2CCc2ccccc21 (centres undefined)
inactive: outcome (CRL-7250) | max response (HaCat [1]) 2.23% | max response (KB-3-1) 4.48% | max response (NIH3T3) 4.54%

CN(C)CCC=C1c2ccccc2CCc2ccccc21
inactive: outcome (HaCat [1]) | max response (KB-3-1) -15.7% | max response (NIH3T3) -1.26% | outcome (HACAT [2])
